Laboratory results from the supplement of paper PMC10338343.
± gives the standard deviation.

Key:
[1] = test system: MILI (PIWIL2) piRISC loaded with piRNA #1 (26 nt); experiment: pre-steady-state target cleavage rate (min^-1); guide: piRNA #1 5'p-UGAGGUAGUAGGUUGUAUAGUAUCCA; higher = faster piRNA-guided slicing of the target; conditions: auxiliary factor: 500 nM mouse GTSF1
Summary of the method: (§1)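 In Cleave-'n-Seq, a transcribed, DNA-blocked target RNA library (0.1 nM) was combined with 1 nM active affinity-purified piRISC bearing one synthetic guide, with or without 500 nM GTSF1 partner protein. Reactions ran in HEPES–potassium acetate buffer at 33 °C for 0–8 or 0–960 min. Uncleaved targets were sequenced and normalised to depth and to weakly complementary targets, three trials were pooled, and k3 was capped at 0.0001 min^-1. The pre-steady-state cleavage rate was obtained by fitting a burst-and-steady-state model.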

[2] = test system: EfPiwi piRISC loaded with piRNA #1 (26 nt); experiment: pre-steady-state target cleavage rate (min^-1); auxiliary factor: 500 nM Ephydatia muelleri Gtsf1; guide: piRNA #1 5'p-UGAGGUAGUAGGUUGUAUAGUAUCCA; MIWI and MILI are mouse PIWI proteins and EfPiwi is from a freshwater sponge; tags in brackets are library labels; higher = faster piRNA-guided slicing of the target
Summary of the method: as §1

| Sequence | pre-steady-state target cleavage rate [1] | pre-steady-state target cleavage rate [2] |
| --- | --- | --- |
| GGAGACCAUACUAUACAACCUUCUACCUCA | 0.00761 ± 0.0026 | 0.00625 ± 0.0028 |
| GGAGACCAUACCAUACAACCUACUACCUCA | 0.157 ± 0.027 | 0.107 ± 0.044 |
| GGAGACGUUACUAUACAACGUACUACCUCA | 0.0206 ± 0.0027 | 0.00362 ± 0.0014 |
| GGAGACCUAACUAUACAACCUACUACCUCG [g2:g21:cont:t1G] | 0.189 ± 0.035 | 0.0178 ± 0.0076 |
| GGAGUGGAUACUAUACAACCUACUACCUUCA | 0.128 ± 0.01 | 0.168 ± 0.061 |
| GGAGAGAGAUACUAUACAACCUACUACCUCA | 0.201 ± 0.013 | 0.159 ± 0.057 |
| GGAGACGAUAGCUAUACAACCUACUACCUCA | 0.0779 ± 0.0075 | 0.0112 ± 0.0049 |
| GGAGUCGAUACUAUACAACCUACUUCCUCA | 0.0291 ± 0.0072 | 0.00362 ± 0.0021 |
| GGAGACCUUACUAUACAACCUACAACCUCA | 0.126 ± 0.016 | 0.00341 ± 0.0024 |
| GGAGUGGAUACUAUACAAGCUAGUACCUCA | 0.0743 ± 0.014 | 0.00287 ± 0.0014 |
| GGAGAGGAUACUAUACAACCUACUACCUUCA | 0.178 ± 0.016 | 0.104 ± 0.039 |
| GGAGACCUAACUAUACAACCUACUAUCUCA | 0.0721 ± 0.017 | 0.0057 ± 0.003 |
| GGAGACCAUACUAUACAACCUACUACCCCA | 0.156 ± 0.024 | 0.00577 ± 0.0028 |
| GGAGACCUAUCUAUACAACCUAUUACCUCA | 0.0974 ± 0.01 | 0.00466 ± 0.0039 |
| GGAGUGGAUACUAUUCUACCUACUACCUCA | 0.19 ± 0.011 | 0.00571 ± 0.0035 |
| GGAGACCUAUGUAUACAACCUACUACCUCU [g2:g19:cont:t1U] | 0.0508 ± 0.0069 | 0.404 ± 0.18 |
| GGAGACGAUACUAUACAACCUACAACCACA | 0.0888 ± 0.035 | 0.00436 ± 0.0022 |
| GGAGUGGAUACAAUACAACCAACUACCUCA | 0.00919 ± 0.0019 | 0.00289 ± 0.0015 |
| GGAGAGGAUACUAUACAACCUACUACACUCA | 0.136 ± 0.019 | 0.00522 ± 0.0018 |
